Assay [1] is described as follows: Wnt pathway potentiators raising nuclear beta-catenin – imaging, WNT3A-conditioned medium, mouse C2C12, NPC library, primary screen (AID 1117326; in the data active = nuclear beta-catenin stimulation mostly above about 4.2%, no sharp cut-off; inactive = mostly below about 10%; note: reference of the scale not given here). Conditions: stronger effect = higher value.
Assay [2] in a line: stimulators of insulin release from INS-1E, primary screen, cell-based, 5 mM glucose, NPC library (AID 1117329). Note: reference of the scale not given here. Conditions: rat INS-1E insulin secretion, at 10 µM, stronger effect = higher value.
Assay [3] can be described thus: growth inhibition of GSK3B-pretreated HCT116 cells – cell-based, CellTiter-Glo, 0.2 to 20 µM (AID 1117336;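 active = compounds lowering colon cancer cell viability after pretreatment blocking the GSK3B kinase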). As to conditions: HCT116 viability after GSK3B inhibitor, at 20 µM, stronger effect = higher value. Background: ATP-based viability assays read luminescence as a measure of living cells.
A short description of assay [4]: inhibition of endothelial tube formation, primary screen, imaging, VEGF stimulated, CD31 staining, tube area, NPC library (AID 1117340;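 active = compound that reduces growth-factor-driven endothelial tube area in a mixed cell culture, no cutoff stated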). Conditions: VEGF-stimulated ADSC/ECFC co-culture, at 10 µM, stronger effect = higher value.
The nature of assay [5]: GLP1 release stimulators, primary, NCI-H716, NPC library (AID 1117341;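 active = compound raises GLP1 secretion from the human gut endocrine cells, with no numeric limit stated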; note: reference of the scale not given here). Conditions: NCI-H716 cells, at 10 µM, stronger effect = higher value.
A short description of assay [6]: HCT116 colon cancer cell growth inhibition, primary screen, CellTiter-Glo luminescence, NPC library (AID 1117342;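 active = compounds that lower survival of HCT116 colon cancer cells in the luminescence readout, no numeric limit stated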). As to conditions: at 20 µM (top of the series).
Assay [7] in a line: reduced SW480 viability measured with CellTiter-Glo, NPC library, primary (AID 1117343;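 active = compounds that lower viability of the colon cancer cells in the luminescence readout, with no numeric limit stated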). As to conditions: CellTiter-Glo luminescence; at 20 µM (top of the series).
Assay [8] can be described thus: NPC library primary testing for decreased DLD-1 cell viability via CellTiter-Glo (AID 1117346;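 active = compounds that lower survival of DLD-1 colon cancer cells in the luminescence readout, no cutoff given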). Conditions: DLD-1 viability, CellTiter-Glo luminescence; at 20 µM (top of the series).

Active and inactive are the calls of the source.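 Rule for the calls, unless noted: active = compound raises insulin release from rat beta cells at 5 mM glucose, no numeric limit stated; inactive = the rest.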

Regarding `NC(=S)N=Nc1ccc(NN=C(N)N)cc1`, the nuclear beta-catenin stimulation in assay [1] (at 10 µM) is 1.9% (inactive); in assay [1] (stimulation, at 2 µM) it was 0.5%. In addition, the insulin secretion stimulation in assay [2] was 6.7% (inactive). Besides, the viability decrease in assay [3] was -24.6% (inactive). In addition, the tube area decrease in assay [4] was 15.7% (inactive). The GLP1 secretion stimulation in assay [5] is -3.7% (inactive). For the same molecule, the inhibition of viability in assay [6] was 4.5% (inactive). Further, the viability decrease (inhibition) in assay [7] is 25% (inactive); in assay [8], 72.1% (active).
For `CCC(=O)O[C@]1(C(=O)COC)[C@@H](C)C[C@H]2[C@@H]3CCC4=CC(=O)C=C[C@]4(C)C3(F)[C@@H](O)C[C@@]21C` (some centres undefined), the nuclear beta-catenin stimulation in assay [1] (at 10 µM) was 1.5% (inactive); in assay [1] (stimulation, at 2 µM), 0.5%. In addition, in assay [2], the insulin secretion stimulation was 1.1% (inactive). The viability decrease in assay [3] is -69.2% (inactive). Moreover, the tube area decrease in assay [4] is 6.6% (inactive). Further, in assay [5], the GLP1 secretion stimulation is -0.3% (inactive). Moreover, in assay [6], the inhibition of viability is -4.8% (inactive). The figures for the viability decrease (inhibition) in assay [7] and in assay [8] were 6% (inactive) and -2.9% (inactive), respectively.
Consider `CC(C)OP(=O)(CP(=O)(OC(C)C)OC(C)C)OC(C)C`, for which the nuclear beta-catenin stimulation in assay [1] (at 10 µM) was -0.3% (inactive); in assay [1] (stimulation, at 2 µM), 1.5%. The insulin secretion stimulation in assay [2] was 0.8% (inactive). For the same molecule, in assay [3], the viability decrease is -8.5% (inactive). Besides, in assay [4], the tube area decrease is 11.4% (inactive). In assay [5], the GLP1 secretion stimulation was -0.8% (inactive). Further, the inhibition of viability in assay [6] is 1.5% (inactive). The viability decrease (inhibition) is -11.1% (inactive) in assay [7] and 10.4% (inactive) in assay [8].
`Cc1cccc(C)c1NC(=O)CN(CC(=O)O)CC(=O)O`: the nuclear beta-catenin stimulation in assay [1] (at 10 µM) was 0.4% (inactive); in assay [1] (stimulation, at 2 µM), 0.2%. In assay [2], the insulin secretion stimulation was -2.1% (inactive). For the same molecule, the viability decrease in assay [3] was -0.05% (inactive). For the same molecule, the tube area decrease in assay [4] is -22.7% (inactive). In addition, the GLP1 secretion stimulation in assay [5] was 1.6% (inactive). Moreover, the inhibition of viability in assay [6] is 2.2% (inactive). Also, the results for the viability decrease (inhibition) in assay [7] and in assay [8] were 43.5% (inactive) and 8.9% (inactive), respectively.
Take `CCCCOCCOC(=O)c1cccnc1`: the nuclear beta-catenin stimulation is 1.3% (inactive) in assay [1] (at 10 µM) and -0.3% in assay [1] (stimulation, at 2 µM). The insulin secretion stimulation in assay [2] was 2.6% (inactive). For the same molecule, in assay [3], the viability decrease is -29.5% (inactive). Besides, the tube area decrease in assay [4] is 1.8% (inactive). The GLP1 secretion stimulation in assay [5] is 2.3% (inactive). Moreover, the inhibition of viability in assay [6] is -11.9% (inactive). The values for the viability decrease (inhibition) in assay [7] and in assay [8] were 18.6% (inactive) and -20.5% (inactive), respectively.
As for `Cc1cc(=O)oc2cc(O[C@@H]3SC[C@@H](O)[C@H](O)[C@H]3O)ccc12`, the nuclear beta-catenin stimulation is -0.2% (inactive) in assay [1] (at 10 µM) and -1.9% in assay [1] (stimulation, at 2 µM). Also, the insulin secretion stimulation in assay [2] was 1.1% (inactive). Further, the viability decrease in assay [3] was -1.3% (inactive). Further, in assay [4], the tube area decrease is 13.6% (inactive). Besides, the GLP1 secretion stimulation in assay [5] was 3.6% (inactive). Further, the inhibition of viability in assay [6] was -1.1% (inactive). Besides, the viability decrease (inhibition) was -15.9% (inactive) in assay [7] and 15.4% (inactive) in assay [8].
As for `Cc1cc(O)cc2c1O[C@](C)(CCC[C@H](C)CCC[C@H](C)CCCC(C)C)CC2`, the nuclear beta-catenin stimulation in assay [1] (at 10 µM) was -1.3% (inactive); in assay [1] (stimulation, at 2 µM), -2%. Further, the insulin secretion stimulation in assay [2] was 3.8% (inactive). Also, the viability decrease in assay [3] is 12.5% (inactive). Besides, in assay [4], the tube area decrease is 6.7% (inactive). In addition, in assay [5], the GLP1 secretion stimulation is 0% (inactive). The inhibition of viability in assay [6] was 14.3% (inactive). For the same molecule, the viability decrease (inhibition) in assay [7] is -12.8% (inactive); in assay [8] it was -10.9% (inactive).
For `COc1ccccc1OC(=O)Oc1ccccc1OC`, the nuclear beta-catenin stimulation was 1.1% (inactive) in assay [1] (at 10 µM) and 0.3% in assay [1] (stimulation, at 2 µM). Also, the insulin secretion stimulation in assay [2] is -2.4% (inactive). For the same molecule, the viability decrease in assay [3] is 6.05% (inactive). Moreover, in assay [4], the tube area decrease is 14.8% (inactive). In assay [5], the GLP1 secretion stimulation was 1.6% (inactive). The inhibition of viability in assay [6] was 3.6% (inactive). The viability decrease (inhibition) in assay [7] is 31.6% (inactive); in assay [8] it was 14.4% (inactive).
With `CCCCCCCCCCCC[N+](C)(C)Cc1ccccc1`, the nuclear beta-catenin stimulation in assay [1] (at 10 µM) is 7.4% (inactive); in assay [1] (stimulation, at 2 µM) it was -1.2%. Besides, the insulin secretion stimulation in assay [2] was 1.9% (inactive). In addition, the viability decrease in assay [3] was 99.3% (active). The tube area decrease in assay [4] is 108% (active). Besides, in assay [5], the GLP1 secretion stimulation is -2.1% (inactive). In addition, the inhibition of viability in assay [6] is 99.6% (active). The viability decrease (inhibition) in assay [7] was 78.1% (active); in assay [8] it was 101% (active).
As to `CCCCCCCCCCCCSCCOCCO`, the nuclear beta-catenin stimulation in assay [1] (at 10 µM) is 0.7% (inactive); in assay [1] (stimulation, at 2 µM), 2%. In assay [2], the insulin secretion stimulation is -1.7% (inactive). For the same molecule, the viability decrease in assay [3] is 9.65% (inactive). For the same molecule, the tube area decrease in assay [4] was 6.6% (inactive). Also, in assay [5], the GLP1 secretion stimulation was 1.9% (inactive). Further, in assay [6], the inhibition of viability is -38.8% (inactive). Moreover, the values for the viability decrease (inhibition) in assay [7] and in assay [8] were 122% (active) and 94.7% (active), respectively.
As to `Nc1ccc(C(=O)Nc2ccccc2N)cc1`, the nuclear beta-catenin stimulation in assay [1] (at 10 µM) is 10.2% (inactive); in assay [1] (stimulation, at 2 µM), 1.9%. For the same molecule, the insulin secretion stimulation in assay [2] was -0.6% (inactive). The viability decrease in assay [3] was 39.9% (active). Besides, the tube area decrease in assay [4] was 8.5% (inactive). The GLP1 secretion stimulation in assay [5] is 1.1% (inactive). The inhibition of viability in assay [6] is 72.5% (active). Also, the values for the viability decrease (inhibition) in assay [7] and in assay [8] were 64.9% (active) and 29.3% (inactive), respectively.
For the molecule `CC(=O)CC/C=C(\C)CC/C=C(\C)CC/C=C(\C)CCC=C(C)C`, the nuclear beta-catenin stimulation in assay [1] (at 10 µM) was 2.6% (inactive); in assay [1] (stimulation, at 2 µM), 1.2%. In addition, the insulin secretion stimulation in assay [2] is -2.1% (inactive). Moreover, the viability decrease in assay [3] was -2.15% (inactive). In assay [4], the tube area decrease is 19.6% (inactive). Also, in assay [5], the GLP1 secretion stimulation was -1.7% (inactive). For the same molecule, the inhibition of viability in assay [6] was -35.4% (inactive). Further, the figures for the viability decrease (inhibition) in assay [7] and in assay [8] were 34.2% (active) and 0.15% (inactive), respectively.
Consider `C[C@@H](CN(C)C)CN1c2ccccc2Sc2ccccc21`, for which the nuclear beta-catenin stimulation was 3% (inactive) in assay [1] (at 10 µM) and -0.4% in assay [1] (stimulation, at 2 µM). Further, the insulin secretion stimulation in assay [2] was 15.1% (active). Further, the viability decrease in assay [3] is -61.3% (inactive). The tube area decrease in assay [4] was 0.6% (inactive). For the same molecule, the GLP1 secretion stimulation in assay [5] was 10.3% (inactive). Also, the inhibition of viability in assay [6] was 45.3% (inactive). Also, the viability decrease (inhibition) in assay [7] was 103% (active); in assay [8], 48.3% (inactive).
`COc1ccc(S(=O)(=O)Nc2nnc(CC(C)C)s2)cc1`: the nuclear beta-catenin stimulation was -0.3% (inactive) in assay [1] (at 10 µM) and -0.5% in assay [1] (stimulation, at 2 µM). The insulin secretion stimulation in assay [2] is 5.1% (inactive). The viability decrease in assay [3] was -9.2% (inactive). Further, the tube area decrease in assay [4] was -5.8% (inactive). Further, the GLP1 secretion stimulation in assay [5] is -1.9% (inactive). In assay [6], the inhibition of viability was -18.3% (inactive). Also, the viability decrease (inhibition) was 13.7% (inactive) in assay [7] and -19.8% (inactive) in assay [8].
On to `Cc1[nH]cnc1-c1ccc(Cl)cc1`, for which the nuclear beta-catenin stimulation is 1.4% (inactive) in assay [1] (at 10 µM) and 1% in assay [1] (stimulation, at 2 µM). Further, the insulin secretion stimulation in assay [2] was 0.25% (inactive). Besides, the viability decrease in assay [3] is 11.7% (inactive). The tube area decrease in assay [4] was -1.2% (inactive). In addition, the GLP1 secretion stimulation in assay [5] is 0.1% (inactive). In addition, the inhibition of viability in assay [6] was 17% (inactive). Besides, the viability decrease (inhibition) is -17.6% (inactive) in assay [7] and 3.8% (inactive) in assay [8].
Turning to `CCN(CC)CCOc1ccc(C(O)(Cc2ccc(Cl)cc2)c2ccc(C)cc2)cc1` (centres undefined), the nuclear beta-catenin stimulation was 8.8% (inactive) in assay [1] (at 10 µM) and 1.9% in assay [1] (stimulation, at 2 µM). Further, the insulin secretion stimulation in assay [2] was 0.1% (inactive). In addition, the viability decrease in assay [3] was 101% (active). For the same molecule, the tube area decrease in assay [4] is 107% (active). Also, the GLP1 secretion stimulation in assay [5] is 31.5% (active). For the same molecule, the inhibition of viability in assay [6] was 102% (active). For the same molecule, the values for the viability decrease (inhibition) in assay [7] and in assay [8] were 122% (active) and 101% (active), respectively.

The values above are taken from PubChem BioAssay.
